Drawing on PubChem BioAssay (Tox21), this text covers Potency, outcome and max activation for 12 molecules.

The target of assay [1] is Thyrotropin-releasing hormone receptor (Homo sapiens) (UniProt P34981). Kind of assay: qHTS assay to identify small molecule agonists of the thyrotropin-releasing hormone receptor (TRHR) signaling pathway (AID 1346891; calls by dose curve;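 also: HEK293 cells expressing TRHR with calcium dye readout; series mostly up to about 58 µM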). In outline:
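HEK293/TRHR cells, 1500 per well, 18 h 37 °C; Ca dye 2 h 37 °C; pin-tool compound addition (agonist mode); kinetic fluorescence 3 min, 1 s reads; 15 concentrations, triplicate.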
A general note: qHTS replaces the single test concentration by a dilution series.

Assay [2] can be described thus: Human pregnane X receptor (PXR) small molecule agonists, qHTS cell viability counter screen (AID 1346977). Also: nearly all actives have a fitted effect of over 50% in size. Also: potency is read from the fitted curve at half-maximal effect. In outline: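 Fluorescence read-out (CellTiter-Fluor) of viability in PXR-Luc HepG2 cells, multiplexed with the luciferase agonist read. Compounds in DMSO added after 5hr plating; 24hr total exposure at 37C, 5% CO2.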
Assay [3] in a line: Caspase-3/7 induction in CHO-K1 cells by small molecules, qHTS cell viability counter screen (AID 1346979). Also: nearly all actives have a fitted effect of over 35% in size. Also: potency is read from the fitted curve at half-maximal effect. In outline:
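CHO-K1 wt, 1,500 cells/well; 5hr pre-incubation 37C/5% CO2; compound pin transfer (DMSO); 16hr exposure; CellTiter-Fluor added, 1hr, fluorescence read.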

Assay [4] can be described thus: Caspase-3/7 induction in CHO-K1 cells by small molecules, qHTS assay (AID 1346980). Also: nearly all actives have a fitted effect of over 15% in size. In outline:
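Wild-type cells were seeded at 1,500 per well and settled 5 hr at 37 C, 5% CO2, then exposed to DMSO-dissolved compounds for 17 hr. Caspase-Glo 3/7 reagent was added, and luminescence was read after 30min at room temperature.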

A short description of assay [5]: Caspase-3/7 induction in HepG2 cells by small molecules, qHTS cell viability counter screen (AID 1346981). Also: nearly all actives have a fitted effect of over 30% in size. Also: potency is read from the fitted curve at half-maximal effect. An outline of the steps:
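Cell viability is measured as a cytotoxicity counter screen alongside the Caspase-Glo 3/7 readout in identical wells. Wild-type HepG2 cells are treated with test compounds for 16 hr at 37 C before CellTiter-Fluor addition and a 1-hr incubation.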

Assay [6] concerns the target Nuclear receptor subfamily 1 group I member 2 (Homo sapiens) (UniProt O75469). Kind of assay: Human pregnane X receptor (PXR) small molecule agonists, qHTS assay (AID 1346982). Also: nearly all actives have a fitted effect of over 35% in size. Also: potency is read from the fitted curve at half-maximal effect. In outline:
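Cells: HepG2 stably carrying PXR-Luc. Medium held 5% charcoal-stripped FBS. Compounds in DMSO added after 5 hr plating, incubated 24 hr, then luminescence quantified with ONE-Glo.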

For assay [7], the target named is Nuclear receptor subfamily 1 group I member 2 (Rattus norvegicus) (UniProt Q9R1A7). Kind of assay: Rat pregnane X receptor (rPXR) activation by small molecules, qHTS assay (AID 1346983). Also: nearly all actives have a fitted effect of over 20% in size. Also: potency is read from the fitted curve at half-maximal effect. The conditions noted are these: rPXR luciferase reporter cells, One-Glo luminescence, 24 h; max activation: stronger effect = higher value. An outline of the steps:
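Cell-based rPXR luciferase reporter assay, 2,000 cells per well, rested 5hr at 37 C before compound addition in DMSO, then 24 hr at 37 C. One-Glo reagent was added and luminescence read after 30 min at room temperature.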

Assay [8] deals with Nuclear receptor subfamily 1 group I member 2 (Homo sapiens) (UniProt O75469). Description: CYP3A4 induction through human pregnane X receptor (PXR) by small molecules, qHTS assay (AID 1346984). Also: nearly all actives have a fitted effect of over 40% in size. Also: potency is read from the fitted curve at half-maximal effect. In outline:
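Quantitative HTS in DPX-2 cells, i.e. HepG2 transfected with PXR response element and CYP3A4-promoter luciferase. Compounds in DMSO incubated 24hr at 37C; then P450-Glo CYP3A4 substrate, 3uM final, 3hr; One-Glo luminescence.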

For assay [9] the target is unchanged. Description: Human pregnane X receptor (PXR) activation by small molecules, qHTS assay (AID 1346985). Also: nearly all actives have a fitted effect of over 40% in size. Also: potency is read from the fitted curve at half-maximal effect. In outline:
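DPX-2 cells (HepG2 co-transfected with a PXR response element and a CYP3A4-promoter luciferase construct) were seeded at 2,000 per well, rested 5 hr at 37C, then exposed to DMSO-dissolved compounds for 24 hr. Activation was read as luciferase luminescence.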

In assay [10] the target is Cytochrome P450 2D6 (Homo sapiens) (UniProt P10635). Description: Cytochrome P450 Family 2 Subfamily D Member 6 (CYP2D6) small molecule antagonists: luciferase reporter qHTS assay (AID 1671196). Also: nearly all actives have a fitted effect of over 50% in size. Also: potency is read from the fitted curve at half-maximal effect. In outline:
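Enzyme and proluciferin substrate were first combined with test chemical for 10 min at room temperature. Adding NADPH regeneration solution started a 1 h reaction, stopped with luciferin detection reagent and read by luminescence 20 min later.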
(In general: A reporter such as luciferase makes a cellular process visible.)

Assay [11] concerns the target Cytochrome P450 2C19 (Homo sapiens) (UniProt P33261). Description: Cytochrome P450 Family 2 Subfamily C Member 19 (CYP2C19) small molecule antagonists: luciferase reporter qHTS assay (AID 1671197). Also: nearly all actives have a fitted effect of over 65% in size. Also: potency is read from the fitted curve at half-maximal effect. An outline of the steps: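 First, compounds are pinned into enzyme-substrate mix and held 10 min at room temperature. Second, NADPH regeneration solution is added and plates incubate 1 h at 37C. Third, detection reagent is added and luminescence read after 20 min.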

The target of assay [12] is Voltage-gated inwardly rectifying potassium channel KCNH2 (Homo sapiens) (UniProt Q12809). Description: Human Ether-a-go-go-Related Gene (hERG) channel small molecule antagonists: fluorescence cell-based qHTS assay (AID 1671200). Also: nearly all actives have a fitted effect of over 50% in size. Also: potency is read from the fitted curve at half-maximal effect. In outline: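 Read-out: thallium influx as a surrogate for potassium, tracked as fluorescence (480 nm ex/540 nm em) every second for 2 min after Stimulus Buffer addition in dye-loaded hERG-U2OS cells.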
Sequence of Voltage-gated inwardly rectifying potassium channel KCNH2 (Homo sapiens) (Q12809 whole entry, looked up): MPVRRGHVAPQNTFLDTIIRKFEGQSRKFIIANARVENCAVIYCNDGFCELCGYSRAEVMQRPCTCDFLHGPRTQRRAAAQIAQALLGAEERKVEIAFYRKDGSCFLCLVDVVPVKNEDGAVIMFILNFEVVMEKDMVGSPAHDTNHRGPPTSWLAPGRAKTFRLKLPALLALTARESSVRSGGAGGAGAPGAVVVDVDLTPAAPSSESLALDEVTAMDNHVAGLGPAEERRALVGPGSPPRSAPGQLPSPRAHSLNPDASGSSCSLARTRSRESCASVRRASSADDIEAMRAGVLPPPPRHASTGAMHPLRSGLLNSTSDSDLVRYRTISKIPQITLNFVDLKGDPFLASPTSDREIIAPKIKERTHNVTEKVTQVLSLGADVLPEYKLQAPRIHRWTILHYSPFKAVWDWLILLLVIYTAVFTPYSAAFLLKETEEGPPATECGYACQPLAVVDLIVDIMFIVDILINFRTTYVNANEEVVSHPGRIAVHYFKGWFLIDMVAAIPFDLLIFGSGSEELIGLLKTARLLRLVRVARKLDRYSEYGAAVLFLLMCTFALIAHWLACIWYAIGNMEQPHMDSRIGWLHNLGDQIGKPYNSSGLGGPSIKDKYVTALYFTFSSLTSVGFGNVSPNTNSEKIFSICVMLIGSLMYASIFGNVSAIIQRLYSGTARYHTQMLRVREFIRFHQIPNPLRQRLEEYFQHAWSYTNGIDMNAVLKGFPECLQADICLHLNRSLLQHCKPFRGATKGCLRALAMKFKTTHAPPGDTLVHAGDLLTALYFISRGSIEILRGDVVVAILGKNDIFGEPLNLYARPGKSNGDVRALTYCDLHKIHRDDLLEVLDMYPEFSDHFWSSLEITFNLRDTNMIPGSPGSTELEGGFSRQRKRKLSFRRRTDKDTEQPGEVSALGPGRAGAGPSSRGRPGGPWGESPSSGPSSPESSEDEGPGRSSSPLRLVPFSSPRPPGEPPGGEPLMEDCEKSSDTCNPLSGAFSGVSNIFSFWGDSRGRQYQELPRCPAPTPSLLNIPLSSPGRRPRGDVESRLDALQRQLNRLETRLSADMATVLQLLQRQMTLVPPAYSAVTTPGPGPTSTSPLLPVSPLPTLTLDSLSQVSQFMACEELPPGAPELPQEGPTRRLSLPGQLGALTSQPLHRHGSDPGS
Background: The hERG channel carries a current that helps repolarise heart muscle cells.

Assay [13] can be described thus: Caspase-3/7 induction in HepG2 cells by small molecules, qHTS assay (AID 1346978). Also: nearly all actives have a fitted effect of over 15% in size. An outline of the steps: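 Wild-type HepG2 cells (2,000/well) were settled 5 h at 37 C, 5% CO2, then exposed to compounds in DMSO for 17 h. Caspase-3/7 activity was read by luminescence 30 min after adding Caspase-Glo 3/7 reagent at room temperature.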
Assay [14] concerns the target Cytochrome P450 2C9 (Homo sapiens) (UniProt P11712). Kind of assay: Cytochrome P450 Family 2 Subfamily C Member 9 (CYP2C9) small molecule antagonists: luciferase reporter qHTS assay (AID 1671198). Also: nearly all actives have a fitted effect of over 50% in size. Also: potency is read from the fitted curve at half-maximal effect. An outline of the steps: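 CYP2C9 activity was measured with a P450-Glo proluciferin substrate. Enzyme–substrate mix was held with compound for 10 min at room temperature, then NADPH regeneration solution was added for 1 h at 37C. Luciferin product was read as luminescence.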

Assay [15] deals with Cytochrome P450 1A2 (Homo sapiens) (UniProt P05177). Kind of assay: Cytochrome P450 Family 1 Subfamily A Member 2 (CYP1A2) small molecule antagonists: luciferase reporter qHTS assay (AID 1671199). Also: nearly all actives have a fitted effect of over 50% in size. Also: potency is read from the fitted curve at half-maximal effect. An outline of the steps:
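Compounds were incubated with CYP1A2 and a luminogenic proluciferin substrate for 10 min at room temperature before the reaction was started with NADPH regeneration solution. After 1 h, detection reagent was added and light output, proportional to CYP activity, was recorded.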

For assay [16], the target named is Cytochrome P450 3A4 (Homo sapiens) (UniProt P08684). Kind of assay: Cytochrome P450 Family 3 Subfamily A Member 4 (CYP3A4) small molecule antagonists: luciferase reporter qHTS assay (AID 1671201). Also: nearly all actives have a fitted effect of over 50% in size. Also: potency is read from the fitted curve at half-maximal effect. In outline:
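Luminescent readout (RLU) proportional to CYP3A4 activity, from luciferin generated off a proluciferin substrate. Enzyme–substrate mix plus compound 10 min at room temp, NADPH regeneration 1 h, detection reagent 20 min.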

Values without a mark were called inactive. Results filed as inconclusive are left out. The source made the active and inactive calls. Unless noted, calls follow the shape of the dose curve; as a rule, active = well fitted curve in the direction sought with a large enough effect in the repeat runs; inconclusive = weak or mixed curves; inactive = no such curve, though single readings can be large; an effect the other way counts as inactive or inconclusive.
% is scaled to controls: 0 for no effect and ±100 for the full control effect.

Sequence of Cytochrome P450 2C9 (Homo sapiens) (P11712 whole entry, looked up): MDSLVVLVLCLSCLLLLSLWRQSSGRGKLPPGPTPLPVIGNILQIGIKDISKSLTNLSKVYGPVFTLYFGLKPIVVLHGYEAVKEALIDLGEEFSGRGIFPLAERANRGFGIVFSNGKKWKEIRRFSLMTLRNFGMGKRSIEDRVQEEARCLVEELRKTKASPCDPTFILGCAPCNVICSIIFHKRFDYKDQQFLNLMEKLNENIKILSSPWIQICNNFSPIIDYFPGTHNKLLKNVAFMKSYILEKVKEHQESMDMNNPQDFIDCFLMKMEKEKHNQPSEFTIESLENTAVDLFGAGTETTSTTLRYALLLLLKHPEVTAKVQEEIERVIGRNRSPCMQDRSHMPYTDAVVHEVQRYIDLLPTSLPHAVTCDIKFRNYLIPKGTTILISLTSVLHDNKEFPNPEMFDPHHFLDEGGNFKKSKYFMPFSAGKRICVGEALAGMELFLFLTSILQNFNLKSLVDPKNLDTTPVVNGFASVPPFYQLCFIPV
Sequence of Cytochrome P450 3A4 (Homo sapiens) (P08684 whole entry, looked up): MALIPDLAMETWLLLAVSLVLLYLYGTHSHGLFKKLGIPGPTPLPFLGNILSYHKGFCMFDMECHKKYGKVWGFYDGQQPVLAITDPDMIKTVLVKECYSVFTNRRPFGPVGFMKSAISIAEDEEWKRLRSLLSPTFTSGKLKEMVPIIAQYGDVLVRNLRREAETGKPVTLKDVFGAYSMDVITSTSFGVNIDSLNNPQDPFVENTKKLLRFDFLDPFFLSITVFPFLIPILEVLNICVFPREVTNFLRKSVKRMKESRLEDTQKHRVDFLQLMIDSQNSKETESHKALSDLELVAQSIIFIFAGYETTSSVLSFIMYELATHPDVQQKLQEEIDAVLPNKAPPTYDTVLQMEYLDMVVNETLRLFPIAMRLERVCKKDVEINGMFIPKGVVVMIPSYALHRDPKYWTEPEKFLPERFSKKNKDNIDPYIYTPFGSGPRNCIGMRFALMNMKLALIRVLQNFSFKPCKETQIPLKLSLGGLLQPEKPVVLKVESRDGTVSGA
Sequence of Nuclear receptor subfamily 1 group I member 2 (Rattus norvegicus) (Q9R1A7 whole entry, looked up): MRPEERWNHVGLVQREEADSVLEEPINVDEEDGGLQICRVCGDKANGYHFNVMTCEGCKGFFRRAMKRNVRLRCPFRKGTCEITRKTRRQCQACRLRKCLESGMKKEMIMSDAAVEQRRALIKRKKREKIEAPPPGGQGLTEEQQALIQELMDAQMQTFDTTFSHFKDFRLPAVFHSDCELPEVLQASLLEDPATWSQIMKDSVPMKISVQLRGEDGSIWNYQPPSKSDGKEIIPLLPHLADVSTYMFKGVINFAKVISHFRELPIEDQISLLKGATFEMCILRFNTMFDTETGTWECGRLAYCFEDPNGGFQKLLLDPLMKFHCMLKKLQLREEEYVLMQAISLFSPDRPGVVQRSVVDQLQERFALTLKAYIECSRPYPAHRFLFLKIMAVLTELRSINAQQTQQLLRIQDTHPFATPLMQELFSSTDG
Sequence of Cytochrome P450 2C19 (Homo sapiens) (P33261 whole entry, looked up): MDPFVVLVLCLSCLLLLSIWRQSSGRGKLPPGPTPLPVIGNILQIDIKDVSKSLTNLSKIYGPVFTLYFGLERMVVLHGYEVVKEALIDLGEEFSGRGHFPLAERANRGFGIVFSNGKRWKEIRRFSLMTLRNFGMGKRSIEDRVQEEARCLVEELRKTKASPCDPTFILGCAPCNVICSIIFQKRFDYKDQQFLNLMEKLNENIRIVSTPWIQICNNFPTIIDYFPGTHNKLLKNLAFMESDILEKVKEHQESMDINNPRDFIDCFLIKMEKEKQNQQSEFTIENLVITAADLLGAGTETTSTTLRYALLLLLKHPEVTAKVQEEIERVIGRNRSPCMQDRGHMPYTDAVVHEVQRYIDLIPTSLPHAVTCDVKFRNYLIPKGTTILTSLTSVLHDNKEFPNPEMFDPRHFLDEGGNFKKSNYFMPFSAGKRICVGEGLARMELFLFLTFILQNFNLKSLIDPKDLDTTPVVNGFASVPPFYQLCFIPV
Sequence of Thyrotropin-releasing hormone receptor (Homo sapiens) (P34981 whole entry, looked up): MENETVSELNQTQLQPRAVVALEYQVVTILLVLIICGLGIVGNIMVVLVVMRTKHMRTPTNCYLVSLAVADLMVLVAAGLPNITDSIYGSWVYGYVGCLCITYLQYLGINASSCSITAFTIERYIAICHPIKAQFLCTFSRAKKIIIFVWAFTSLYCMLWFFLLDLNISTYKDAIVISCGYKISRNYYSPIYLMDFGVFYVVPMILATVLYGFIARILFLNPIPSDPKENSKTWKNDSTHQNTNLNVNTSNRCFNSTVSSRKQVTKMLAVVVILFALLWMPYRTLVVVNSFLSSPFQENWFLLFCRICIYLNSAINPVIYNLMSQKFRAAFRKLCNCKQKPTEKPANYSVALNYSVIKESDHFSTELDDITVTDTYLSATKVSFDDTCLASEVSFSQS
Sequence of Cytochrome P450 1A2 (Homo sapiens) (P05177 whole entry, looked up): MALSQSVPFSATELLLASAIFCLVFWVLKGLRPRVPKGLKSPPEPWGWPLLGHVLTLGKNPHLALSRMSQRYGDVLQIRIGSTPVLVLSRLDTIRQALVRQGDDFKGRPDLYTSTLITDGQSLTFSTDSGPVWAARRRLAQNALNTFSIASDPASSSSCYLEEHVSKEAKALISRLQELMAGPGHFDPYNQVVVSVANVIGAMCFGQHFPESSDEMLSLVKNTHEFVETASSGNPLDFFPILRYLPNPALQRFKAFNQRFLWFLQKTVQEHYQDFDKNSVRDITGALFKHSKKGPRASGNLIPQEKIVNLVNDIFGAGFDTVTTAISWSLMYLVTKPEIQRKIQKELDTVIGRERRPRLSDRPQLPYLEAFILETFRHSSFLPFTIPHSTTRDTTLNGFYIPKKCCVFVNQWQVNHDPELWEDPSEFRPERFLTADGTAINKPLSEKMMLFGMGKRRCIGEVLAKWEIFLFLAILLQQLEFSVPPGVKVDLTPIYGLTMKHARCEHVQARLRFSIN
Sequence of Cytochrome P450 2D6 (Homo sapiens) (P10635 whole entry, looked up): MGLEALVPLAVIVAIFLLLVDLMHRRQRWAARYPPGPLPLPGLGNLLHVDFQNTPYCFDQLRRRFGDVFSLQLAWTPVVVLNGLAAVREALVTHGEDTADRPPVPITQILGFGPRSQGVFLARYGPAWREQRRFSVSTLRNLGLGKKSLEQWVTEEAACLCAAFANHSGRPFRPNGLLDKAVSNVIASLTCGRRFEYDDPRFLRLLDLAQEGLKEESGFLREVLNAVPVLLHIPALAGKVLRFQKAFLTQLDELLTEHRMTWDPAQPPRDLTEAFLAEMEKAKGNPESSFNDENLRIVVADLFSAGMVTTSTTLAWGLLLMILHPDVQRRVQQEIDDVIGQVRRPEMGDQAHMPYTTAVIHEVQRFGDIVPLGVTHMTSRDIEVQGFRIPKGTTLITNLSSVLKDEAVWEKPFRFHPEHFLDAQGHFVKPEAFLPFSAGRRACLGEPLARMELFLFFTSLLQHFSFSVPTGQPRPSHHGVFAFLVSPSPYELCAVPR
Sequence of Nuclear receptor subfamily 1 group I member 2 (Homo sapiens) (O75469 whole entry, looked up): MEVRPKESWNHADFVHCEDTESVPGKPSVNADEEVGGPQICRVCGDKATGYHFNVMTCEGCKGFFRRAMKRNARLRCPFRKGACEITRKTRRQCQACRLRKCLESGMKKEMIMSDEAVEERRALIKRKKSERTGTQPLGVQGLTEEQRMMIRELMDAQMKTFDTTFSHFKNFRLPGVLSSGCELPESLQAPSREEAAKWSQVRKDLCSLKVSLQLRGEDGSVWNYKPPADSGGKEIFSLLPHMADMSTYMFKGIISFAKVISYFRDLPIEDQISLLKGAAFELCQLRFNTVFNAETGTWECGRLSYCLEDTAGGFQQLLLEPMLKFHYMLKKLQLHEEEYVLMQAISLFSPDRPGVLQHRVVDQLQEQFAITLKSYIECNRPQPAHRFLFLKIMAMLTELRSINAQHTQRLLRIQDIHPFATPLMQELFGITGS

For `CO[C@H]1C=CO[C@@]2(C)Oc3c(C)c(O)c4c(O)c(c5c(c4c3C2=O)=NC2(CCN(CC(C)C)CC2)N=5)NC(=O)/C(C)=C\C=C/[C@H](C)[C@H](O)[C@@H](C)[C@@H](O)[C@@H](C)[C@H](OC(C)=O)[C@@H]1C`, the Potency result in [1] and in assay [12] was “inactive” throughout. The Potency in assay [2] was 30 µM (active); in assay [3], 53.3 µM (active); in assay [5], 30 µM (active); in [6] it was 5.98 µM (active); in assay [8], 0.501 µM (active); in assay [9], 0.158 µM (active). In addition, the Potency in assay [10] and in assay [11] was 39.1 µM (active) each time. Further, the call in [4] was inactive. Moreover, the max activation in assay [7] is -0.473%.
As for `Nc1nc(Cl)nc2c1ncn2[C@@H]1O[C@H](CO)[C@@H](O)[C@@H]1F`, the Potency entry in [1], in assay [2], in assay [13], in assay [5], in assay [10] and in assay [11] was “inactive” in each case. The Potency entry in assay [14], in [15], in [12] and in assay [16] was “inactive” throughout. For the same molecule, the Potency in assay [6] is 0.531 µM (active); in assay [9], 1 µM (active). Further, the max activation in assay [7] is -7.37%.
In the case of `CC(=O)Oc1ccc2c(c1)CC[C@@H]1[C@@H]2CC[C@]2(C)[C@@H](O)CC[C@@H]12`, the Potency result in assay [1], in assay [2], in [13], in assay [8], in assay [10] and in [14] was “inactive” each time. In addition, the Potency entry in assay [12] and in assay [16] was “inactive” in each case. Besides, in assay [4], the outcome was inactive. For the same molecule, the Potency is 26.6 µM (active) in assay [6] and 24.5 µM (active) in assay [11]. Besides, the max activation in assay [7] was -1.91%.
Take `ON(Cc1ccccc1)Cc1ccccc1`: the Potency result in [1], in assay [2], in [13], in assay [3], in assay [5] and in assay [12] was “inactive” throughout. The Potency in assay [6] was 34.4 µM (active); in assay [10] it was 35.6 µM (active); in assay [15], 5.64 µM (active); in assay [16] it was 10 µM (active).
As to `Cc1ccc(S)cc1`, the Potency result in [1], in assay [2], in [13], in assay [3], in [6] and in [10] was “inactive” in each case. In addition, the Potency result in assay [12] was “inactive”. Further, the Potency in assay [14] was 35.6 µM (active); in [15], 31.7 µM (active).
Take `CCCCC(=O)O[C@]1(C(=O)CO)CC[C@H]2[C@@H]3CCC4=CC(=O)CC[C@]4(C)[C@H]3[C@@H](O)C[C@@]21C`: the Potency entry in assay [1], in assay [2], in assay [13], in assay [3], in assay [5] and in [8] was “inactive” throughout. Further, the Potency entry in [9], in [10], in [15] and in assay [12] was “inactive” throughout. For the same molecule, the Potency in assay [6] is 26.6 µM (active); in assay [7], 6.31 µM (active); in assay [16], 3.47 µM (active).
As for `C[N+]1(C)CCC(=C(c2ccccc2)c2ccccc2)CC1`, the Potency result in [1], in assay [2], in assay [3], in assay [5], in [6] and in assay [8] was “inactive” throughout. Moreover, the Potency result in assay [9], in assay [11], in assay [14], in assay [15] and in assay [16] was “inactive” in each case. The outcome in [4] was inactive. Further, the max activation in assay [7] is -1.49%. Also, the results for the Potency in [10] and in [12] were 12.3 µM (active) and 8.49 µM (active), respectively.
Take `CCCCCCCC/C=C\CCCCCCCC(=O)OC(CO)CO`: the Potency entry in [1], in assay [2], in assay [13], in [3], in assay [6] and in [12] was “inactive” in each case. Also, the Potency in assay [11] was 71 µM (active); in assay [14] it was 20 µM (active); in assay [15] it was 71 µM (active); in [16], 17.8 µM (active).
On to `C=CCNc1nc(NCC=C)nc(N2CCN(C(c3ccc(F)cc3)c3ccc(F)cc3)CC2)n1`, for which the Potency entry in assay [1], in assay [2], in assay [13], in assay [5] and in assay [15] was “inactive” each time. Moreover, the call in assay [4] was inactive. In addition, in assay [6], the Potency is 13.3 µM (active).
Turning to `C=CCOC(=O)/C=C\C(=O)OCC=C`, the Potency entry in assay [1], in [2], in assay [13], in [3], in assay [6] and in [10] was “inactive” each time. In addition, the Potency entry in assay [12] is “inactive”. The Potency in assay [15] was 28.8 µM (active).
With `O=C(OCCOCCO)c1ccccc1Nc1cccc(C(F)(F)F)c1`, the Potency result in assay [1], in assay [2], in assay [13], in [5] and in assay [10] was “inactive” each time. The max activation in assay [7] is -0.0091%. Further, the figures for the Potency in assay [14] and in [15] were 17.4 µM (active) and 12.3 µM (active), respectively.
Regarding `Cc1ccc(S(=O)(=O)NC2CCCCC2)cc1`, the Potency entry in assay [1], in [2], in assay [13], in [5], in assay [10] and in assay [12] was “inactive” throughout. In addition, the outcome in assay [4] was inactive. Moreover, the Potency in assay [6] was 27.1 µM (active); in assay [11], 6.28 µM (active); in assay [14] it was 22.3 µM (active).
